What all share (experiment): PBM binding z-score (relative to random genomic background probes); higher = stronger binding; sequences stand for … in GC…GCGATTGACAGCGTAGAATGAAGG
The subject of test [1] is PPARg:RXRa DBDmut IVT, anti-RXR (DBD mutation: RXRa K156A/R161A, NR concentration 270 nM, RXRa partner concentration 90 nM). An outline of the steps:
(§1)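 For binding z-scores, the reference was random background probes on custom Agilent 4×180K protein-binding microarrays. These arrays were incubated 1 h with ligand-free nuclear receptor dimers in PBS pH 7.4, 2% milk, 0.02% Triton X-100, 1 mM DTT, 0.2 mg/mL BSA and 0.4 mg/ml salmon testes DNA. Fluorescence was scanned after antibody detection of each partner (one per run) and regression-normalized.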

The subject of test [2] is PPARg:RXRa IVT, anti-PPARg (NR concentration 270 nM, RXRa partner concentration 90 nM). An outline of the steps: as §1
For test [3], the system named is PPARg DBDmut:RXRa IVT, anti-PPARg (DBD mutation: PPARg1 K132A/R137A, NR concentration 270 nM, RXRa partner concentration 90 nM). An outline of the steps: as §1
Test [4] relates to PPARg DBDmut IVT, anti-PPARg (DBD mutation: PPARg1 K132A/R137A, NR concentration 270 nM). An outline of the steps:
as §1

In test [5] the test system is PPARg homodimer (NR concentration 180 nM). An outline of the steps: as §1
For test [6], the system named is PXR:RXRa (NR concentration 270 nM, RXRa partner concentration 90 nM). An outline of the steps: as §1
Test [7] has as its system PXR homodimer (NR concentration 270 nM). An outline of the steps: as §1
The subject of test [8] is RARa:RXR (NR concentration 270 nM, RXRa partner concentration 90 nM). An outline of the steps: as §1
Test [9] concerns RARa homodimer (NR concentration 270 nM). The procedure, abridged:
as §1

Test [10] has as its system RARb:RXRa (NR concentration 270 nM, RXRa partner concentration 90 nM). An outline of the steps:
as §1

In test [11] the test system is RARb homodimer (NR concentration 270 nM). An outline of the steps: as §1
Test [12] concerns RARg:RXRa (NR concentration 270 nM, RXRa partner concentration 90 nM). An outline of the steps:
as §1

Test [13] deals with RARg homodimer (NR concentration 270 nM). An outline of the steps: as §1
Test [14] concerns RXRa DBDmut IVT, anti-RXR (DBD mutation: RXRa K156A/R161A, NR concentration 90 nM). The procedure, abridged: as §1
The subject of test [15] is RXRa homodimer (NR concentration 180 nM). An outline of the steps: as §1
The subject of test [16] is THRa:RXRa (NR concentration 90 nM, RXRa partner concentration 90 nM). An outline of the steps:
as §1

Test [17] has as its system THRa homodimer (NR concentration 90 nM). The procedure, abridged:
as §1

Test [18] relates to VDR:RXRa (NR concentration 270 nM, RXRa partner concentration 90 nM). An outline of the steps:
as §1

In test [19] the test system is VDR homodimer (NR concentration 270 nM). The procedure, abridged: as §1

With AGTCAAAGTTCACTAGGTGACGTAAGATTCAGCT, the PBM binding z-score amounted to 3.75 in test [1]; 6.05 in test [2]; 1.29 in [3]; 0.955 in test [4]; 3.29 in [5]; 4.22 in test [6]. Also, the PBM binding z-score in [7] amounted to 2.57; in test [8], 3.34; in test [9] it was 1.67; in [10], 4.87; in [11], 4; in test [12], 5.11. The PBM binding z-score in test [13] stood at 5.68; in [14] it was 4.42; in [15] it was 3.96; in test [16], 2.33; in test [17] it was 0.0713; in test [18], 4.03. Also, the PBM binding z-score in test [19] came to 3.73.
Consider CCTTACGGGTCACGAGGTTATAGGACGACGAGCG, for which the PBM binding z-score was found to be 4.3 in [1]; 5.38 in test [2]; 1.39 in test [3]; 0.939 in test [4]; 1.95 in [5]; 4.53 in test [6]. Moreover, the PBM binding z-score in test [7] was 0.176; in test [8] it was 5.99; in test [9], 1.17; in [10] it was 4.56; in test [11], 3.83; in test [12], 6.08. In addition, the PBM binding z-score in test [13] amounted to 5.52; in test [14], 1.46; in test [15], 7.19; in test [16], 3.68; in [17] it was 1.02; in test [18] it was 4.9. In [19], this sequence showed a PBM binding z-score of 1.85.
As to TCGGCTAGGTCAACGATGGTCAGCTAATCTGCTA, the PBM binding z-score in test [1] was 3.13; in [2], 3.06; in test [3], -0.836; in test [4], -0.603; in test [5], 1.19; in test [6], 1.58. Further, the PBM binding z-score is -0.468 in test [7]; 2.04 in test [8]; -0.329 in [9]; 3.97 in test [10]; 3.12 in test [11]; 4.15 in test [12]. The PBM binding z-score worked out at 5.22 in test [13]; 0.991 in [14]; 2.56 in test [15]; 2.96 in test [16]; 0.739 in test [17]; 1.73 in test [18]. The sequence further registered a PBM binding z-score in test [19] of 0.189.
Turning to ACTATTAGTTGAGACGAGGGCTACCGATAGGTTG, the PBM binding z-score in test [1] is 0.458; in [2], 0.0737; in test [3], 0.772; in test [4], 0.929; in test [5], -0.361; in test [6], -0.232. In addition, the PBM binding z-score in test [7] is -0.105; in test [8], -0.544; in [9] it was 0.451; in test [10] it was 0.191; in [11] it was -0.26; in [12], 0.564. Also, the PBM binding z-score in test [13] was 0.518; in [14] it was 0.406; in test [15] it was 0.235; in test [16], 0.224; in test [17], -0.838; in test [18] it was -0.103. The sequence also displayed a PBM binding z-score in [19] of -0.209.
Take TTACCAGGGTGAAGGTCGTTGATCCCTCTGTAGA: the PBM binding z-score in test [1] was 1.33; in test [2], 3.97; in test [3] it was 0.161; in test [4] it was -0.0741; in test [5], 1.08; in test [6] it was 1.6. The PBM binding z-score in test [7] was 0.104; in [8], 1.86; in [9] it was -0.0972; in [10] it was 1.69; in test [11] it was 1.74; in [12] it was 1.16. The PBM binding z-score in [13] was 0.774; in [14], -0.374; in test [15] it was 2.14; in [16] it was 1.84; in [17] it was 0.461; in test [18], 1.65. In test [19], this sequence gave a PBM binding z-score of 0.856.
On to ATATGTAGGTTAGCTGGGTTCATTCAGACTAGGC, for which the PBM binding z-score in test [1] came to 6.03; in test [2], 6.16; in test [3], 1.92; in test [4], 2.15; in [5], 2.07; in test [6] it was 6.34. Also, the PBM binding z-score in [7] came to 7.23; in test [8], 2.56; in test [9], 1.06; in test [10], 1.35; in [11], 1.47; in test [12], 1.58. Also, the PBM binding z-score in test [13] worked out at 0.836; in [14], 2.97; in test [15] it was 2.38; in test [16] it was 3.54; in test [17], 0.442; in [18] it was 6.4. Further, the PBM binding z-score in [19] stood at 6.88.
Turning to CGTCCAAGGTCCGAGAGGTCAGTGAATGCCGAGT, the PBM binding z-score in test [1] was -0.0478; in test [2] it was 0.0193; in [3], -1.25; in test [4], -0.955; in test [5], 2.31; in [6] it was 3.19. Also, the PBM binding z-score in [7] turned out to be 1.56; in [8] it was 2.87; in test [9], 0.494; in test [10], 3.23; in [11], 3.86; in test [12], 3.1. Moreover, the PBM binding z-score worked out at 3.53 in [13]; 1.19 in test [14]; 2.4 in [15]; 2.67 in test [16]; 1.18 in test [17]; 3.27 in test [18]. In test [19], the PBM binding z-score amounted to 2.95.
